Each structure is given as a SMILES string. Counter-ions that a name gives are not always drawn. ± gives the standard deviation of the averaged measurements.
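Further: End-point A600 read in BHI broth at 37 °C with 2% DMSO, inhibition computed as (1 − OD with compound plus ceftriaxone ÷ OD with ceftriaxone only) × 100.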

The assay has as its system Listeria monocytogenes 10403S. The experiment in a line: growth inhibition relative to ceftriaxone-alone control; higher = stronger potentiation of ceftriaxone growth inhibition. To be noted: 10 µM; ceftriaxone 1 ug/ml; 12 h.
On to `CN1CC[C@H](c2c(O)cc(O)c3c(=O)cc(-c4ccccc4Cl)oc23)[C@H](O)C1` [Flavopiridol HCl], for which the growth inhibition came to 10.3 ± 6.8%.

As for `C=CC(=O)N1CCC[C@@H](n2nc(-c3ccc(Oc4ccccc4)cc3)c3c(N)ncnc32)C1`, the growth inhibition came to 42.1 ± 24%.

Turning to `OCCn1cc(-c2ccc3c(c2)CC/C3=N\O)c(-c2ccncc2)n1`, the growth inhibition came to 83 ± 8.8%.

Turning to `NS(=O)(=O)c1ccc(NC=C2C(=O)Nc3ccc4ncsc4c32)cc1`, the growth inhibition was -8.58 ± 4.7%.

On to `Cc1ccc(Nc2nccc(N(C)c3ccc4c(C)n(C)nc4c3)n2)cc1S(N)(=O)=O` [Pazopanib HCl], for which the growth inhibition was found to be 20.4 ± 13%.

As for `CN(C)c1ccc2c(c1)/C(=C/Nc1ccc(S(N)(=O)=O)cc1)C(=O)N2`, the growth inhibition amounted to 1.99 ± 14%.

Take `O=C(NOCC1CC1)c1ccc(F)c(F)c1Nc1ccc(I)cc1Cl`: the growth inhibition was 8.54 ± 25%.

For the compound `Cc1[nH]c(/C=C2\C(=O)Nc3ccccc32)c(C)c1CCC(=O)O`, the growth inhibition amounted to 98.7 ± 2.4%.

Take `CO[C@@H](C(=O)N1Cc2[nH]nc(NC(=O)c3ccc(N4CCN(C)CC4)cc3)c2C1)c1ccccc1`: the growth inhibition came to 45.2 ± 16%.

On to `Cc1ccc2c(-c3ccnc(Nc4ccccc4)n3)c(-c3ccc(F)cc3)nn2n1`, for which the growth inhibition is -6.27 ± 1.4%.

Turning to `CN(c1ccc(NC(=O)Nc2c(Cl)cccc2Cl)cc1)c1ccnc(Nc2cccc(CS(C)(=O)=O)c2)n1`, the growth inhibition is -2.91 ± 0.88%.

For the compound `CC(C)(C)c1cc(NC(=O)Nc2ccc(-c3cn4c(n3)sc3cc(OCCN5CCOCC5)ccc34)cc2)no1` [Quizartinib (AC220)], the growth inhibition turned out to be 35.5 ± 10%.

As to `S=C(NCc1ccc2c(c1)OCO2)N1CCN(c2ncnc3c2oc2ccccc23)CC1` [Amuvatinib (MP-470)], the growth inhibition came out at 11.7 ± 22%.

In the case of `CCn1c(-c2nonc2N)nc2c(C#CC(C)(C)O)nc(CN3CCCC3)cc21`, the growth inhibition was found to be 4.95 ± 5.7%.

The record behind these values is the supplement of paper PMC5641865, “A screen for kinase inhibitors identifies antimicrobial imidazopyridine aminofurazans as specific inhibitors of the Listeria monocytogenes PASTA kinase PrkA” (The Journal of Biological Chemistry, 2017).
